Source: PubChem (National Center for Advancing Translational Sciences (NCATS))
A selection: hits, their analogues and other compounds. The true share with any hit is near 8%.
KB-V1 cytotox = KB-V1 MDR subline cytotoxicity; KB-V1 MDR cells viability, CellTiter-Glo, 72 h; Potency, µM (series often up to 46.1 µM), usual class: cytotoxic; hit rate 3.4% among 400,000; also: % is scaled to controls: 0 for no effect and ±100 for the full control effect; nearly all actives have a fitted effect of over 60% in size
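KB-V1 MDR subline cells in DMEM (phenol-red free, 10% FBS) exposed to compounds in qHTS concentration series for 72 h at 37 degrees C. Viability read by CellTiter-Glo luminescence; concentration-effect curves fitted after normalization and correction.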
KB-3-1 cytotox = KB-3-1 parental cell cytotoxicity. Potency, µM (titrated, usually from 46.1 µM), most hits filed as cytotoxic. hit rate 1.4% among 400,000. KB-3-1 viability, CellTiter-Glo ATP luminescence, 72 h; also: % is scaled to controls: 0 for no effect and ±100 for the full control effect; nearly all actives have a fitted effect of over 60% in size
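Cytotoxicity in the drug-sensitive parental line KB-3-1 was scored as loss of CellTiter-Glo luminescence following 72 h incubation with compound. Values come from curve fitting of normalized concentration-response data.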
HT1080 IDH1KD tx = toxicity to HT-1080 IDH1 knockdown cells (counter line); AID 686971; Potency, µM (series often up to 46.1 µM), without a hit: at the top dose activity, negative = toxicity, usual class: cytotoxic; HT-1080 IDH1 knockdown viability, ATP luminescence, 48 h; hit rate 2% among 360,000;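 also: 0% = DMSO wells and -100% = cell-free medium wells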
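% activity derives from luminescence (CellTiter-Glo), normalised to DMSO and no-cell wells. HT-1080-IDH1KD cells, 750/well, had 48 h compound exposure at 37 °C.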
SW480 rereplic = inducers of DNA re-replication in SW480 colon cancer cells | SW480 DNA re-replication, Hoechst DNA content imaging, 48 h | AID 624297 | hit rate 1.8% among 340,000 | Potency, µM (series often up to 46.1 µM), for inactives: at the top dose re-replication activation, most hits filed as activators; also: % of control where 0% means no effect; nearly all actives have a fitted effect of over 55% in size
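SW480 cells exposed to compounds for 48 hr at 37 C, 5% CO2, then Hoechst-stained 40 min. Nuclear DNA content imaged by fluorescence scanning (405 nm excitation, 500-530 nm emission); re-replication scored as increased high-intensity nuclei.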
MCF10A rerep = induces DNA re-replication in MCF 10a normal breast cells; Potency, µM (highest dose often 46.1 µM), inactives show top-dose activity, positive = re-replication, hits mostly activators; MCF 10A DNA re-replication, Hoechst nuclear intensity, 48 h; hit rate 2.9% among 350,000; AID 624296; also: % of control where 0% means no effect; nearly all actives have a fitted effect of over 50% in size
HT1080NT lethal = kills 2HG-producing HT-1080-NT fibrosarcoma cells | HT-1080-NT fibrosarcoma viability, CellTiter-Glo ATP luminescence, 48 h | Potency, µM (series often up to 46.1 µM), inactives show at the highest dose activity, negative = less viability, most hits filed as cytotoxic | hit rate 1.6% among 360,000 | AID 686970;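 also: NT is the 2HG producing partner of a matched IDH1 knockdown line; 0% = DMSO-treated cells and -100% = media-only wells without cells; nearly all actives have a fitted effect of over 55% in size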
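HT-1080-NT; 750 cells/well; 5% FBS RPMI; 48 h compound, 37 degrees C; CellTiter-Glo luminescence; curve fitting and curve-class assignment.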
Active calls of the source: *. Calls follow the shape of the dose curve; as a rule, active = well fitted curve in the direction sought with a large enough effect; inconclusive = small, poorly fitted or top-dose-only effect, or another doubt; inactive = no such curve, though single readings can be large; an effect the other way counts as inactive or inconclusive. Potency is read from the fitted curve at half-maximal effect.

For COc1nc(Nc2nc3ccccc3c(=O)[nH]2)nc2ccc(C)cc12 the results were KB-V1 cytotox inconclusive, KB-3-1 cytotox inconclusive, HT1080 IDH1KD tx 1.3µM*, SW480 rereplic 4.6µM*, MCF10A rerep inconclusive and HT1080NT lethal 1.3µM*.
Screening COc1cccc2nc3c(C(=O)NCCN(C)C)cccc3cc12 returned KB-V1 cytotox 9.2µM*, KB-3-1 cytotox inconclusive, HT1080 IDH1KD tx 9.2µM*, SW480 rereplic 9.2µM*, MCF10A rerep -9% and HT1080NT lethal inconclusive.
For COc1ccc(CC(=O)N2CCN(c3ccccn3)CC2)cc1OC the results were KB-V1 cytotox inactive, KB-3-1 cytotox inactive, HT1080 IDH1KD tx -10%, SW480 rereplic 13%, MCF10A rerep -3% and HT1080NT lethal 2%.
Screening O=C(C1CCN(S(=O)(=O)Cc2ccccc2)CC1)N1CCN(c2ccccc2)CC1 returned KB-V1 cytotox inactive and KB-3-1 cytotox inactive.
For CCc1cc(Cn2nc(-c3ccccc3)cc2C(=O)NCC2CC2)on1 the results were KB-V1 cytotox inactive, KB-3-1 cytotox inactive, HT1080 IDH1KD tx 3%, SW480 rereplic -1%, MCF10A rerep 0.15µM* and HT1080NT lethal 0%.
For Cc1cccc2cc(CN(Cc3ccco3)C(=O)c3cccs3)c(=O)[nH]c12 the results were KB-V1 cytotox inactive, KB-3-1 cytotox inconclusive, HT1080 IDH1KD tx 2%, SW480 rereplic -1%, MCF10A rerep 5% and HT1080NT lethal 0%.
Screening Cc1ccc(Nc2cc(C)nc3c(C)cccc23)cc1 returned KB-V1 cytotox 8.2µM*, KB-3-1 cytotox inconclusive, HT1080 IDH1KD tx inconclusive, SW480 rereplic 0%, MCF10A rerep 7% and HT1080NT lethal inconclusive.
`CCc1ccc(NC(=S)/N=C(\N)Nc2nc(C)c3cc(CC)ccc3n2)cc1` gave KB-V1 cytotox inconclusive, KB-3-1 cytotox inconclusive, HT1080 IDH1KD tx 10µM*, SW480 rereplic 4.6µM*, MCF10A rerep inconclusive and HT1080NT lethal inconclusive.
Screening N#C/C(=C\c1cc([N+](=O)[O-])ccc1Cl)C(N)=O returned KB-V1 cytotox inactive, KB-3-1 cytotox inactive, HT1080 IDH1KD tx inconclusive, SW480 rereplic 8.2µM*, MCF10A rerep 21µM* and HT1080NT lethal inconclusive.
For O=C(N/N=C/c1c(O)ccc2ccccc12)c1ccc(Br)o1 the results were KB-V1 cytotox inconclusive, KB-3-1 cytotox inconclusive, HT1080 IDH1KD tx 5.8µM*, SW480 rereplic 1.2µM*, MCF10A rerep inconclusive and HT1080NT lethal inconclusive.
For Cc1ccc2c(COC(=O)c3ccccc3Cl)cc(=O)oc2c1 the results were KB-V1 cytotox inactive, KB-3-1 cytotox inactive, HT1080 IDH1KD tx 10%, SW480 rereplic -9%, MCF10A rerep -3% and HT1080NT lethal 1%.
For C=CCn1c(SC(C)C#N)nc2ccccc2c1=O (stereo not given) the results were KB-V1 cytotox inactive and KB-3-1 cytotox inactive.
For Cc1cc(C)c2oc(-c3cccc(NC(=O)c4ccc(Br)o4)c3)nc2c1 the results were KB-V1 cytotox inactive and KB-3-1 cytotox inactive.
Cc1ccc(S(=O)(=O)CCC(=O)NCCN2C(=O)S/C(=C\c3ccccc3)C2=O)cc1 was read as KB-V1 cytotox 12µM*, KB-3-1 cytotox inactive, HT1080 IDH1KD tx -12%, SW480 rereplic -22%, MCF10A rerep inconclusive and HT1080NT lethal -8%.
`CCN1CCCC1CN(Cc1cc2ccc(C)cc2[nH]c1=O)C(=S)Nc1ccccc1OC` (stereo not given) gave KB-V1 cytotox inactive, KB-3-1 cytotox inconclusive, HT1080 IDH1KD tx inconclusive, SW480 rereplic inconclusive, MCF10A rerep inconclusive and HT1080NT lethal inconclusive.
COc1ccc2c(c1)C(=O)N1[C@H]3c4cc(Br)ccc4OC[C@@H]3[C@H](c3ccccc3)[C@]1(C)C(=O)N2 was read as KB-V1 cytotox inconclusive, KB-3-1 cytotox inconclusive, HT1080 IDH1KD tx inconclusive, SW480 rereplic 21µM*, MCF10A rerep 4.1µM* and HT1080NT lethal inconclusive.
For CN(C)c1nc(N)c2ncc(=S)[nH]c2n1 the results were KB-V1 cytotox inactive, KB-3-1 cytotox inactive, HT1080 IDH1KD tx -19%, SW480 rereplic inconclusive, MCF10A rerep 29µM* and HT1080NT lethal -5%.
`CN(C)CCNc1cccc2sc3ccc(O)cc3c(=O)c12` gave KB-V1 cytotox 23µM*, KB-3-1 cytotox 16µM*, HT1080 IDH1KD tx 12µM* and HT1080NT lethal 9.2µM*.
C#CCNC(=O)C1=C[C@@H](C)C[C@@H](OCc2ccc(CO)cc2)O1 was read as KB-V1 cytotox inactive, KB-3-1 cytotox inactive, HT1080 IDH1KD tx 9%, SW480 rereplic -10%, MCF10A rerep 13% and HT1080NT lethal 3%.
Screening CCOc1ccccc1C1N=C(N)Nc2nc3ccccc3n21 (stereo not given) returned KB-V1 cytotox inactive and KB-3-1 cytotox inactive.
For COc1cc(/C=C2\CC/C(=C\c3cc(OC)c(O)c(OC)c3)C2=O)cc(OC)c1O the results were KB-V1 cytotox inconclusive, KB-3-1 cytotox 16µM*, HT1080 IDH1KD tx 4.1µM*, SW480 rereplic inconclusive, MCF10A rerep inconclusive and HT1080NT lethal 4.1µM*.
`COc1cc(NC(=O)CN(C)C2CCCCC2)c(C)cc1[N+](=O)[O-]` gave KB-V1 cytotox 4.1µM*, KB-3-1 cytotox inactive, HT1080 IDH1KD tx 22%, SW480 rereplic -18%, MCF10A rerep 67% and HT1080NT lethal 3%.
Screening O=C(CC(C(=O)c1ccccc1)c1ccccc1)c1ccccc1 (stereo not given) returned KB-V1 cytotox inconclusive, KB-3-1 cytotox inactive, HT1080 IDH1KD tx -26%, SW480 rereplic -4%, MCF10A rerep 8% and HT1080NT lethal -9%.
Screening O=C(NCCOc1ccc(F)cc1)c1ccccc1SCc1ccccc1 returned KB-V1 cytotox inconclusive, KB-3-1 cytotox inactive, HT1080 IDH1KD tx -5%, SW480 rereplic -11%, MCF10A rerep inconclusive and HT1080NT lethal -6%.
`COc1ccc(-c2cccc(-c3cc(=O)oc4cc(OC)c(OC)c(OC)c34)c2)cc1` gave KB-V1 cytotox 23µM*, KB-3-1 cytotox inconclusive, HT1080 IDH1KD tx inconclusive, SW480 rereplic inconclusive, MCF10A rerep inconclusive and HT1080NT lethal inconclusive.
CCN(CC)CCNC(=O)c1ccc2c(c1)NC(=O)C(CS(=O)(=O)Cc1ccc(F)cc1Cl)N2 (stereo not given) was read as KB-V1 cytotox inactive and KB-3-1 cytotox inactive.
